“And” between values parts separate entries of the source, which are not always exact repeats. Equal entries are not always repeated. The panel holds about 83,000 compounds, 20% with a hit somewhere; the sample as a whole holds those more often.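 For each line, cells grew in 96-well plates with the test compound present at a single concentration for 48 hours.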 Unmarked numbers belong to inactive results. The source made the active and inactive calls. Rule for the calls: active = growth percent below 10; inactive = the rest.
system: MDA-MB-468 breast; assay: NCI-60 one-dose screen, 48 h (100 = growth as untreated, 0 = no growth, -100 = all killed); conditions: 10 µM unless noted

SMILES	growth
COc1cc(C(=O)n2nc(-c3cc(OC)c(OC)c(OC)c3)nc2N)cc(OC)c1OC	101%
C=C(c1ccc(C(=O)O)cc1)c1cc2c(cc1C)C(C)(C)CCC2(C)C	109% and 103%
C=C(C)[C@@H]1CC[C@]2(C(=O)Nc3ccccn3)CC[C@]3(C)[C@H](CC[C@@H]4[C@@]5(C)CCCNC(C)(C)[C@@H]5CC[C@]43C)[C@@H]12	-13.8% (active)
COc1cc2c(cc1O)CCN1C[C@@H](CC(C)C)[C@@H](O)C[C@@H]21	103%
Clc1ccc2[nH]cc(-c3nn4cc(-c5cccnc5)nc4s3)c2c1	98.1%
O=C1/C(=C\C(Cl)=C/c2ccc([N+](=O)[O-])cc2)SC(=S)N1CCc1ccc(O)cc1	-84.7% (active)
COc1ccc(NC(=O)CCCCCCNC(=O)C(O)(O)C(F)(F)F)cc1	31.8%
COc1ccc(S(=O)(=O)n2ccc(-c3ccc4c(c3)CCC(C)(C)O4)n2)cc1OC	28.4%
O=C(CSc1nc2ccccc2c(=O)n1-c1ccccc1)N/N=C/c1ccc(Oc2ccc(Cl)cc2)cc1	71.6%
COc1cc2nc(Cl)nc(Nc3ccc(S(=O)(=O)Nc4nccs4)cc3)c2cc1OC	102%
FC1(F)CCN(Cc2c[nH]c3cc(Cl)ccc23)C[C@H]1CCc1ccccc1	9.33% (active)
O=C1C2C(c3cccs3)C=C(c3ccc(Cl)cc3)N2C(=S)N1c1ccccc1 (stereo not given)	79.7%
CCC(C)C1(C2CCCC2)NC(=O)NC1=O (stereo not given)	115% and 121%
COc1ccc2nc(-c3ccc(Cl)cc3)cc(-c3nnc(SCC(=O)Nc4ccc(/C(C)=N\O)cc4)o3)c2c1	58.4%
COC(=O)C1OC1c1cc([N+](=O)[O-])ccc1OC (stereo not given)	76.2%
CCn1cnc2c1c(=O)[nH]c(=O)n2CC1CCC(CNS(=O)(=O)c2ccc(OC3CCOCC3)c(F)c2)CC1 (stereo not given)	30.5%
NC(=O)CSc1nc(-c2ccc(F)cc2)cc(-c2ccco2)n1	71.7%
O=c1[nH]nnc2c1ncn2C1OC(CO)C(O)C1O (stereo not given)	40.1%
Cc1ccc(/C=C2\SC(=S)N(c3ccc(F)cc3)C2=O)o1	69.6%
COc1cc(/C=C2\C(=O)Nc3ccc(Br)cc32)cc(OC)c1OC	16.9%

SMILES	growth
COC1=CC(c2ccc[nH]2)=N/C1=C\c1[nH]c(C)c(C(=O)Oc2ccccc2)c1C	-82.9% (active)
Cc1ccc(Nc2oc(-c3ccccc3)nc2[P+](c2ccccc2)(c2ccccc2)c2ccccc2)cc1	-77.1% (active)
Cc1ccc(C(=O)NN)cc1	106%
Nc1c(Cl)cc([N+](=O)[O-])cc1Br	92.3%
CCCCCCCCCCCCCC(=S)NCCCC[C@H](NC(=O)OCc1ccccc1)C(=O)Nc1ccccc1	27.1%
Nc1ccc(N=Nc2ccccc2)cc1[N+](=O)[O-]	-6.35% (active)
Cc1ccc2nc(NC(=O)CSC(=S)N3CCN(Cc4ccccc4)CC3)sc2c1	-76.4% (active)
C[C@]12CC[C@@H]3c4ccc(OCC(=O)O)cc4CC[C@H]3[C@@H]1CCC2=O	113%
COc1ccc(C2=NN(C(=O)c3ccc(S(C)(=O)=O)cc3)C(c3ccc(OC)c(OC)c3)C2)c(OC)c1 (stereo not given)	87%
COc1ccc(C2=C(c3cccc(OC)c3)C(=O)c3ccc(C)nc3C2=O)cc1	-60.8% (active)
NNc1nnc2nc(Nc3ccccc3)nc(Nc3ccc(S(N)(=O)=O)cc3)n12	126%
Cc1nn(-c2ccc(Cl)cc2)c(C)c1N=Nc1ccc2oc(=O)ccc2c1	98.5%
Cn1c(=O)[nH]c(=O)c2nc(CCC(=O)NCCC(=O)O)c(=O)[nH]c21	102%
CCCCN1C(=O)/C(=c2\sc3n(c2=O)C2C(NN=3)N(CC)C(=O)N2CC)c2cccc(C)c21 (stereo not given)	12.4%
CC(C)(C)c1ccc2oc(=O)n(SC(Cl)(Cl)Cl)c2c1	126%
CC(=O)c1c(C)nc(SCC(=O)Nc2ccc(Cl)cc2)n1-c1ccc(Cl)cc1	71.3%
C#CCOc1ccccc1C(Nc1ccccc1)c1nnnn1C1CCCCC1 (stereo not given)	93.7%
O=C(N/N=C/c1ccccc1O)C(O)(c1ccccc1)c1ccccc1	38.2%
C#CC(=O)/C=C/CCCCCCC#CC(=O)CCC(=O)C#CCCCCCC/C=C/C(=O)C#C	-10% (active)
CCN(CC)CCNC(=O)c1c(C)[nH]c(/C=C2\C(=O)Nc3ccc(F)cc32)c1C	-56.4% (active)

From PubChem BioAssay (NCI)
